Results filed as inconclusive are left out. Active and inactive are the calls of the source. Calls follow the shape of the dose curve; as a rule, active = well fitted cell-killing curve with a large enough effect in the repeat runs; inconclusive = weak or mixed curves, or effect the other way; inactive = no such curve, though single readings can be large or run the other way.
% is scaled to controls: 0 for no effect and ±100 for the full control effect; potency is read from the fitted curve at half-maximal effect.

This assay is described as follows: qHTS assay to identify small molecule antagonists of the vitamin D receptor (VDR) signaling pathway - cell viability counter screen (AID 743225). Also: nearly all actives have a fitted effect of over 50% in size. The settings on record: VDR-bla HEK293T viability, CellTiter-Glo luminescence, 16 h; series mostly up to 61 µM; viability change, negative = cytotoxic: at the top concentration. The procedure, abridged: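 Cells (VDR-UAS-bla HEK 293T) are plated, rested 4 h at 37C, dosed with compound and 3 nM final 1-alpha,25-dihydroxy vitamin D3, and incubated 16 h. Viability is taken from CellTiter-Glo luminescence in the reporter wells.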
(In qHTS, concentration-response curves come from the screen itself.)
As to `CC(=O)Oc1ccc2c(c1)CC[C@@H]1[C@@H]2CC[C@]2(C)[C@@H](O)CC[C@@H]12`, the “viability change, negative = cytotoxic” value was -2.7% (inactive).
The same measure, in the same setting: the result for `CC(N)CN` (centres undefined) reads -0.725% [at 78.8 µM] (inactive); that for `COc1cc2ncnc(Nc3ccc(F)c(Cl)c3)c2cc1OCCCN1CCOCC1`, -6.63% (inactive); that for `Cc1cc(OI)c(C(C)C)cc1-c1cc(C(C)C)c(OI)cc1C`, 8.48% (inactive).
As to `O=C(CCCN1CCN(c2ccc(F)cc2)CC1)NC1c2ccccc2CSc2ccccc21` (centres undefined), the Potency was 23.9 µM (active).
As to `CC(C)CCCC(=O)O`, the “viability change, negative = cytotoxic” value is 5.5% (inactive).
On the same count and under the same terms, as for `COCCOC`, the figure is 0% (inactive); as for `O=C(CS)OCCOC(=O)CS`, 0.953% (inactive).
Still for that read-out and setting: the result for `CCCc1c(OCCCOc2ccc(OCC(=O)O)cc2)ccc(C(C)=O)c1O` reads -9.34% (inactive); that for `Cc1occc1C(=O)Nc1ccc(C(=O)N2CCC(F)(F)/C(=C\C(=O)N3CCC(N4CCCCC4)CC3)c3ccccc32)cc1`, 7.04% [at 28.5 µM] (inactive); that for `O=C1OCCN1/N=C/c1ccc([N+](=O)[O-])o1`, 0.731% (inactive).
The same measure, in the same setting: as for `COC(OC)(C(=O)c1ccccc1)c1ccccc1`, the figure is -0.871% (inactive).
Regarding `CO/N=C1\CN(c2nc3c(cc2F)c(=O)c(C(=O)O)cn3C2CC2)CC1CN` (centres undefined), the “viability change, negative = cytotoxic” value was -6.64% (inactive).
For `CC(C)C(OC(=O)c1ccccc1)C(C)(C)COC(=O)c1ccccc1` (centres undefined), the “viability change, negative = cytotoxic” value is -8.84% (inactive).
For `O=C(Nc1ccc([N+](=O)[O-])cc1)Nc1ccc([N+](=O)[O-])cc1`, the “viability change, negative = cytotoxic” value was 0.751% (inactive).
On the same count and under the same terms, the result for `CC(C)(CCl)c1ccccc1` reads -6.48% (inactive); that for `Cc1nccn1-c1ccc(Sc2cccc(C3(C(N)=O)CCOCC3)c2)cc1`, -1.75% (inactive).
For `CC[C@@H]([C@H](C)O)n1ncn(-c2ccc(N3CCN(c4ccc(OC[C@@H]5CO[C@@](Cn6cncn6)(c6ccc(F)cc6F)C5)cc4)CC3)cc2)c1=O`, the Potency was 23.9 µM (active).
In the case of `CO[C@@]12[C@H](COC(N)=O)C3=C(C(=O)C(C)=C(N)C3=O)N1C[C@@H]1N[C@@H]12`, the “viability change, negative = cytotoxic” value is -1.32% (inactive).
Still for that read-out and setting: the result for `Cc1ccc(S)cc1` reads 1.65% (inactive).
Still for that read-out and setting: as for `CCCOCCOCCO`, the figure is -13.1% (inactive); as for `CC(C)c1nnc2ccc(-c3ocnc3-c3cc(F)ccc3F)cn12`, -13% (inactive).
The same measure, in the same setting: the result for `O=C(CCCCCCC(=O)Nc1ccccc1)NO` reads -28% (inactive); that for `O=C(c1ccc(O)cc1)c1ccc(Cl)cc1`, 2.94% [at 78.8 µM] (inactive); that for `CO[C@H]1C=CO[C@@]2(C)Oc3c(C)c(O)c4c(O)c(c5c(c4c3C2=O)=NC2(CCN(CC(C)C)CC2)N=5)NC(=O)/C(C)=C\C=C/[C@H](C)[C@H](O)[C@@H](C)[C@@H](O)[C@@H](C)[C@H](OC(C)=O)[C@@H]1C`, -0.673% (inactive).
With `CC(C)(O)c1ccccc1CC[C@@H](SCC1(CC(=O)O)CC1)c1cccc(/C=C/c2ccc3ccc(Cl)cc3n2)c1`, the “viability change, negative = cytotoxic” value was -5.96% (inactive).
The same measure, in the same setting: as for `NC(=O)Cn1c(=O)cc(CCN2CCN(c3nccc4sccc34)CC2)c2ccc(F)cc21`, the figure is -3.39% (inactive); as for `O=Cc1c(Cl)cccc1Cl`, -1.38% [at 78.8 µM] (inactive); as for `CC#N`, 13% [at 78.8 µM] (inactive).
Same read-out and setting: as for `CCCCCCCCCCOS(=O)(=O)O`, the figure is -14.4% (inactive); as for `NC(=O)N(O)[C@@H]1COc2cc(OCc3ccccc3)ccc21`, 0.228% (inactive).
Regarding `OCC1CC=CCC1` (centres undefined), the “viability change, negative = cytotoxic” value was -1.74% (inactive).
Same read-out and setting: the result for `C[Si](NC1CCCCC1)(NC1CCCCC1)NC1CCCCC1` reads -20.9% (inactive).
On the same count and under the same terms, as for `CCCCCCOC(=O)C(C)C`, the figure is 3.9% (inactive).

The values above are taken from PubChem BioAssay (Tox21).
